Screening data deposited in PubChem BioAssay by National Center for Advancing Translational Sciences (NCATS).
Sampled rows, rich in hits. Any-hit rate of the full collection: about 4%.
D1 ag – agonists of human D1 dopamine receptor; P21728; HEK293 T-REx D1 cells, calcium flux, agonist mode; activation, % at 2 µM; actives 1% (n = 360,000); AID 504660; also: 0% is about no effect
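Inducible HEK293 T-REx D1 cells, force-coupled to calcium signalling, were plated at 4000 cells/well with tetracycline and held overnight at 30 C. After no-wash calcium dye loading, compound-evoked calcium rise over 180 s flagged agonists.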
TRHR ag – activates the human TRH receptor | P34981 | TRHR cells, calcium flux fluo-8, FDSS agonist mode | activation, % at 2 µM | actives 0.18% (n = 360,000); also: 0% is about no effect
Target sequence (P34981 whole entry, looked up): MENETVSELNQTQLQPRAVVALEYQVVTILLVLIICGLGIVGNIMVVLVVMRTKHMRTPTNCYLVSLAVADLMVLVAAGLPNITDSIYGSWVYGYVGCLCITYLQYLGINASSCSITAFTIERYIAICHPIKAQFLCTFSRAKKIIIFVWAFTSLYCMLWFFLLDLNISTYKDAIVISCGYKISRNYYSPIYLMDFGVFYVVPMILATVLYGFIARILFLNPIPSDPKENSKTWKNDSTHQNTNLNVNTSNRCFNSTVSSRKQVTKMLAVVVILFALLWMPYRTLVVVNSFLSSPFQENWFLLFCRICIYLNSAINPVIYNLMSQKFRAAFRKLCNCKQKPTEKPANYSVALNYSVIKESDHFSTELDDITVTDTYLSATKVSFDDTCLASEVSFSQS
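Read-out: compound-evoked intracellular calcium rise in TRHR cells, fluo-8 dye, kinetic FDSS fluorescence at 1 s/cycle following a 10-cycle baseline. Cells cultured overnight before dye loading (30 min–1.5 h, RT).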
Glioma ERSR ind – ER stress response induction in glioma | Potency, µM, for the others: at the highest dose activation, usual class: activators | U87-MG GRP78 promoter luciferase reporter, 16 h | actives 0.02% (n = 420,000); active = well fitted activation curve with a large enough effect; also: potency is read from the fitted curve at half-maximal effect; series mostly up to about 76 µM; % of control where 0% means no effect; nearly all actives have a fitted effect of over 35% in size
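Stably transfected U87-MG human glioma cells carrying a GRP78-based luminescent sensor were seeded at 1000 cells/well, pin-dosed with compounds and incubated 16 h. Luciferase reagent was then added, and end-point luminescence was read after 10 min at room temperature.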
D1 antagonist – blocks dopamine activation of the human D1 receptor; actives 3.2% (n = 360,000); activity change, negative = inhibition, % at 10 µM; AID 504652; HEK293 TREx D1 cells, calcium flux, dopamine EC80; active compounds read low; in the data active = activity change below about -30%; also: % is scaled to controls: 0 for no effect and ±100 for the full control effect
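Tetracycline-induced HEK293 T-REx cells with force-coupled D1 receptor were loaded with a no-wash calcium dye. Compound was added after a 10 s baseline and read kinetically for 180 s; EC80 dopamine was then added and calcium flux followed another 180 s.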
D1 PAM – human D1 dopamine receptor positive modulation; HEK293 TREx D1 cells, calcium flux, dopamine EC20 potentiation; potentiation, % at 10 µM; actives 0.036% (n = 360,000); in the data active = potentiation above about 30%; also: 0% is about no effect
TRHR PAM – TRH receptor (human) allosteric enhancement; TRHR cells, fluo-8 calcium fluorescence, EC20 TRH enhancement; enhancement, % at 2 µM; actives 0.66% (n = 360,000); AID 493056; in the data active = enhancement above about 30%; also: 0% is about no effect
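TRHR-expressing cells loaded with fluo-8 calcium dye were read kinetically (ex 480/em 530) during compound addition, then stimulated with an EC20 of TRH (10 nM final). Enhancement of the Gq-mediated intracellular calcium response was scored.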
Starred values were filed as active, the others as inactive; u = inconclusive; x = no result shown. Rule as the data show it, unless noted: active = activation above about 30%; inactive = the rest.

SMILES	D1 ag	TRHR ag	Glioma ERSR ind	D1 antagonist	D1 PAM	TRHR PAM
Cc1ccc(C(=O)CSc2nc3ccccc3c(=O)[nH]2)cc1	0	0	-4%	-30*	-2	4
COc1ccccc1CCC(=O)OCC(=O)Nc1ccc(C)c(S(=O)(=O)N2CCCCC2)c1	4	1	-4%	-33*	-7	-19
CCCC1(c2ccccc2)NC(=O)N(CC(=O)Nc2cc(OC)cc(OC)c2)C1=O (configuration not stated)	35*	2	-3%	7	x	-3
CC(C)C[C@H]1CN=C(Nc2ccccc2)N1CC1CCCCCC1	29	1	-6%	-31*	-4	7
COc1cc(C2CC(=O)OC3=C2C(=O)CC(C)(C)C3)cc(OC)c1OC (configuration not stated)	-1	0	-4%	3	-1	33*
CCOC(=O)c1c[nH]c2cc(OCC(C)C)c(OCC(C)C)cc2c1=O	x	x	-4%	x	x	x
CCCNc1c(NS(=O)(=O)c2ccc(NC(=O)CC)cc2)c(=O)oc2ccccc12	0	1	-2%	-1	-1	-3
CCn1cc(C(=O)NCc2ccco2)c(=O)c2cc(S(=O)(=O)N3CCCC3)ccc21	-3	0	-2%	4	-1	-7
Cc1ccc(S[C@@H](CCN2CC[C@H](C)CCC2=O)c2ccccc2)cc1	4	-1	u	-4	-8	0
COc1ccccc1CNc1ncc(-c2ccc(F)cc2)n1C	6	0	-2%	-62*	-8	0
Cc1c(C(=O)NCc2ccccn2)oc2ccc(Br)cc12	3	0	5%	36	-7	1
CC(N)=Nc1ccc([N+](=O)[O-])cc1	4	1	-3%	-1	2	0
Cc1ccc(NC(=O)c2cc3ccccc3oc2=N)cc1	4	5	-7%	9	3	15
O=c1ccsc2ccccc12	x	x	-2%	x	x	x
COc1ccc(NC(=O)Cn2cnc3ccc(S(=O)(=O)N4CCC(C)CC4)cc3c2=O)c(OC)c1	1	-3	3%	-8	-1	-4
CCOC(=O)c1cnc(-n2nc(C)cc2C)nc1Nc1ccc(C)cc1	2	0	-5%	5	0	0
CCOc1cc(CNCc2ccccc2)ccc1OCC(=O)NC1CCCCC1	34*	1	-6%	-9	-4	14
O=C1CC(c2ccsc2)Sc2ccccc2N1 (configuration not stated)	5	-1	-3%	-32*	1	0
COc1ccc(N(C(=O)CNC(=O)c2cccs2)C(C(=O)NCC2CCCO2)c2ccccc2)cc1OC (configuration not stated)	2	-1	-1%	-55*	-4	10
Nc1c(Cl)cc(C2=NCCn3nc4cc(C(F)(F)F)ccc4c32)cc1Cl	6	0	-6%	4	-5	1
O=C(NC1CCCC1)C(c1ccncc1)N(C(=O)c1csnn1)c1ccccc1F (configuration not stated)	-2	0	-2%	9	1	28
CC1(c2ccc(OC(F)F)cc2)NC(=O)N(CC(=O)Nc2ccc3c(c2)OCO3)C1=O (configuration not stated)	66*	8	14%	-60*	-9	-6
O=C(Nc1ccncc1)c1ccc(Cl)c(S(=O)(=O)N2CCCCC2)c1	18	0	-3%	-39*	-8	6
Cc1cc2oc(C(=O)N(Cc3ccco3)Cc3ccccc3Cl)c(C)c2cc1C	18	2	-2%	11	-1	41*
CN(Cc1ccccc1)Cc1c[nH]c2ccccc12	8	1	0%	-62*	-14	-1
SMILES	D1 ag	TRHR ag	Glioma ERSR ind	D1 antagonist	D1 PAM	TRHR PAM
CCOc1ccc(C(=O)OCC(=O)NC2CCCC2)cc1OCC	2	0	-1%	-16	0	5
CCc1ccccc1NC(=O)Cn1c(=O)n(CCCS(=O)(=O)C2CCCCC2)c(=O)c2ccccc21	12	-1	0%	2	0	0
CCCOc1ccc(C(=O)NC(=S)NNC(=O)c2c(-c3ccccc3)noc2C)cc1	207*	48*	u	121	19	-7
O=C(CNC(=O)c1ccco1)OCc1ccc(C(=O)Oc2ccccc2)cc1	6	0	6%	-7	-10	-5
COc1ccc(NC(=O)/C=C/c2cccc(F)c2)cn1	6	1	1%	-1	-6	3
O=C(CCCN1C(=O)/C(=C/c2ccccc2)SC1=S)NCCCn1ccnc1	14	1	-12%	-30*	4	-7
COCCNC(=O)CN(C(=O)Cn1nnc2ccccc21)c1ccc(F)c(Cl)c1	1	1	-3%	5	-8	-6
O=C(COC(=O)/C=C/c1ccc(C(F)(F)F)cc1)NCc1ccco1	6	0	-2%	-31*	-7	-2
O=[N+]([O-])c1ccc2nc(CCCc3nc4ccc([N+](=O)[O-])cc4[nH]3)[nH]c2c1	1	0	-3%	-7	-5	0
C=CCc1ccccc1OCC(O)CN1CCN(Cc2ccc3c(c2)OCO3)CC1 (configuration not stated)	14	-1	0%	-71*	-10	-2
COc1ccc(OC)c(-c2csc(N(Cc3ccco3)C(=O)c3ccco3)n2)c1	9	3	1%	7	-1	0
CC1CCN(CCCn2c(=S)[nH]c3ccccc3c2=O)CC1	0	1	-8%	-20	-13	6
CN1CCN(Cc2nc(N)nc(Nc3ccc4c(c3)OCCO4)n2)CC1	0	-1	6%	12	-5	8
Cc1ccc(Cn2ncc3c(NCCN(C)C)ncnc32)cc1	4	0	-4%	8	3	0
Cc1ccc(S(=O)(=O)N2CCN(C(=O)CN3CCCCC3)C2)cc1	-1	1	-5%	4	0	9
O=C1/C(=C\c2cc(Cl)c(O)c(Cl)c2)SC(=S)N1Cc1ccccc1	412*	188*	-1%	-85*	-9	3
O=C1CN(C(=O)N[C@@H](Cc2ccccc2)C(=O)N[C@H](C(=O)O)c2ccccc2)c2ccccc2N1	5	0	-4%	17	-5	8
O=C1c2ccccc2NC(c2ccc(O)cc2)N1c1ccccc1 (configuration not stated)	0	0	3%	-75*	2	0
Cc1ccccc1OCC(=O)OCC(=O)c1ccc(OCc2ccccc2)cc1	55*	0	9%	16	-4	-5
O=C1CCCC2=C1C1O[C@](CCCCN3C(=O)c4ccccc4C3=O)(Cc3c1ccc1ccccc31)O2	4	1	x	-13	4	-2
O=C(CCc1ccccc1)NNC(=O)Nc1ccccc1	3	0	-2%	2	1	0
